In the OligoGym collection:

Molecular target: GRK1
Assay: pooled miR-30 sensor sort-seq; sequence = guide strand
Details: shRNA
Further: reference of the scale not given here.

Sequence	sensor-assay potency score (higher = more potent)
TAGACAGTTTTGGAGTCTGGGA	-1.3
TTGTTCTCCACCTTCTCTCCAC	-0.0458
TAAACTTCGCCACTATCCCCTC	-0.678
TTGCCGGTCGCCTTCATCTGGC	-1.21
TTCTTGTTCAGCTTCTTGCAGG	-0.533
TTGTCGCAGGTCTCATCTCTGA	-1.13
TTGTCCAGCAGCACGTTCTCGG	-0.903
TTAAGGTCCTTGAAGAGGGGGT	0.091
TTTGCGTAGACAGTTTTGGAGT	-0.657

Molecular target: GRSF1
Assay: as above
Details: shRNA

Sequence	sensor-assay potency score (higher = more potent)
TATACTTCCACATACCGCTGGC	-0.174
TTCATGTTCTTCAAAGACCATT	-0.97
TCGATTACCAATTTCTTCCCTG	-0.139
TTTCTTCTTCTAAACAGTCCAC	-0.0512
TCTGCTTGGAAATATCTCGATG	-0.758
TTCTTCTAAACAGTCCACTATG	-0.687
TTCTTCTTCTAAACAGTCCACT	-0.559
TAGCAGTAGGAAAAGATGCGAT	-0.689
TTATATACTTAGCAGTAGGAAA	-1.31
ATGTATTCCATTCTCACCGTTG	-1.12
TAAGGCTTTCTGCACATCCTGC	-0.572
TTGAGCATCGCTGCAACAGCAT	-0.486

Molecular target: GSTO1
Assay: as above
Details: shRNA

Sequence	sensor-assay potency score (higher = more potent)
AACTCTAAGATCATCTTCTGGC	-0.0597
TCTAAGATCATCTTCTGGCAAG	-0.832
ATATTGATGACTTCATGCCTGA	-0.0136
TGAGACTGTGGGATCTTCCTTC	0.458
TAGGCCAGCATAGTCTTCTTTA	-0.878
TAGAGATAGAATTGCCACCAAA	-1.16
TAACTTCATTGCTTCCAGCCGT	-0.351
TATTAGTCAGAACCTCCTCTAG	-0.847
TCTAATAAAGCTTCCTACCAAG	-0.981
TTTTCTTAAAGAACCACTCAGG	-0.256
TTTCTCACTAGTAAGCAGGGCT	0.254
TTATTAGTCAGAACCTCCTCTA	-0.622

Molecular target: GTF2H5
Assay: as above
Details: shRNA

Sequence	sensor-assay potency score (higher = more potent)
TTGAATGATGAACTTCTTCCCC	-0.395
TACAGCAGAAACTGCTTCATGG	-0.967
ATCAATGTCTTGAATGATGAAC	-1.38
TGAATGATGAACTTCTTCCCCA	-0.103
TTAATTCACCCACTCGCTCCTG	-0.542
TCTGCTATTACAAAGACGTGAG	0.353
TCTTGAATGATGAACTTCTTCC	-0.75
